Inconclusive results are not listed. Unmarked numbers belong to inactive results. Activity calls are given as the source filed them. Calls come from the whole dose curve; as a rule, active = well fitted inhibition curve with a large enough effect; inconclusive = small, poorly fitted or top-dose-only effect; inactive = no such curve, though single readings can be large or run the other way.
Potency is the fitted concentration of half-maximal effect.

The nature of the experiment: Acumen qHTS Assay for Inhibitors of the mTORC1 Signaling Pathway in WT MEF Cells: Hit Validation.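 For activity change, negative = inhibition: percent of cells above a cutoff set by 7.5 nM rapamycin treated wells.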 Note: nearly all actives have a fitted effect of over 60% in size. The note with it: Acumen imaging; series mostly up to 37.3 µM; activity change, negative = inhibition: at the top concentration. An excerpt:
The mammalian target of rapamycin (mTOR) is an intracellular serine/threonine kinase Aberrant regulation of mTOR signaling plays a causative role in a number of human diseases, including cancer, benign tumors such as lymphangioleiomyomatosis (LAM) and Tuberous Sclerosis Complex (TSC), and metabolic diseases such as diabetes and obesity. This project aims to identify inhibitors of ribosomal protein S6 (rpS6) phosphorylation. The phosphorylation of rpS6 is a key event downstream of mTOR activation. The assay uses a phospho-specific antibody of phospho-rpS6 to detect inhibitors of mTOR activation. Mutations in the Tsc1 and Tsc2 genes are the underlying genetic lesions responsible for TSC, causing constitutive activation of the mTORC1 pathway and leading to profound effects on cell metabolism. Aberrant metabolism in cancer has recently received significant attention as a target to develop therapeutic agents in the treatment of cancer.1 As Tsc2-/- cells have lost the ability to respond to energy and growth factor deprivation, these cells are unable to properly down regulate cellular biosynthetic processes in response to metabolic stress, and are thus extremely sensitive to glucose deprivation-induced death.2 A central goal of this project is to explore the unique cell survival and metabolic properties of cells with Tsc1 or Tsc2 by screening for compounds that selectively target the Tsc2-/- MEFs by screening both Tsc2-/- and WT MEF cell lines. We hope to better understand these aspects of TSC physiology in order to exploit them for therapeutic benefit.
NIH Molecular Libraries Probe Production Centers Network [MLPCN]
NIH Chemical Genomics Center [NCGC]
Assay Submitter (PI): Blenis, John; Harvard University
For quantitative high throughput analysis of mTORC1 signaling, we developed a cell-based assay for immuno-fluorescence based detection of rpS6 phosphorylation on the Acumen Explorer that will be used a platform for the primary small molecule screen. Mouse embryonic fibroblasts (MEFs) are cultured in 1536-well plates using DMEM + 10% FBS. Twenty-four hrs after plating, test compounds (solubilized in DMSO) are delivered and incubated with the cells for 24 hrs at 37 degree Celsius. Following the incubation, media with compound is aspirated and the cells are fixed in 4% paraformaldehyde (PFA) containing PBS + 0.2% TX-100. Next, PFA is aspirated, cells are washed two times with PBS plus 0.2% TX-100 and the cells are blocked for 1 hr at room temperature (blocking buffer: LiCOR Blocking Buffer plus 0.2% TX-100). This is followed by aspiration and staining with Alexa-488 conjugated-phospho-rpS6 Ser235/236 antibody for 2 hours at room temperature (Cell Signaling Technology # 4803, 1:50 dilution in blocking buffer). Cells are washed two times with PBS plus 0.2% TX-100, and stained with 10 uM propidium iodide (PI) for 20-25 minutes for cell number measurement (1:500 dilution of Hoescht staining is also added for IN Cell imaging). The plates are scanned on the Acumen Explorer laser scanning instrument (TTP Labtech) using the 488nm laser for simultaneous excitation of the Alexa-488 and PI. […] Fluorescence emission from the PI stain is selected using a 575-640 nm band pass filter. The normalized phospho-S6 staining is calculated as the ratio of the integrated Alexa 488 intensity divided by the integrated PI intensity for the single concentration rapamycin control (7.5 nM) and DMSO columns. […] Inhibition of the pathway is defined based on the normalized phospho-S6 intensity in rapamycin treated cells. Active cells are defined as those with a normalized phospho-S6 staining above this threshold, and each treatment is reported as the % positive cells in the well, where thresholds are defined by selecting wells with the highest and lowest signal and differentiating between the % non-active and % active populations. In addition to the pathway specific phospho-S6 endpoint, the number of PI stained cells from the Acumen is recorded as a measure of cell viability. […]
(In general: Quantitative high-throughput screening tests each substance at several concentrations.)
In the case of `Cc1ccccc1-c1nc(CN2C(=O)CN=C(c3ccccc3)c3ccccc32)c(C)o1`, the “activity change, negative = inhibition” value was -21.4%.
In the case of `Cc1ccccc1-n1c(/C=C/c2ccccc2F)nc2ccccc2c1=O`, the “activity change, negative = inhibition” value is 14.5%.
On the same count and under the same terms, for `CCN(CC)C(=O)c1ccc(NC(=O)CCn2nc(-c3ccc(C)cc3)c3ccccc3c2=O)cc1` the value was 33.8%.
In the case of `CCOc1ccc(NC(=O)CSc2oc(-c3ccccc3)nc2S(=O)(=O)c2ccc(Cl)cc2)cc1`, the Potency is 3.69 µM (active).
`CCOc1ccc(N(C(C)C(=O)Nc2cc(Cl)ccc2OC)S(C)(=O)=O)cc1` (stereo not drawn): the Potency was 3.69 µM (active).
For the compound `CCCOC(=O)c1c(C)oc2c1cc(NS(=O)(=O)c1ccc(OCC)cc1)c1ccccc12`, the Potency is 0.656 µM (active).
As to `O=C(Nc1ccon1)c1cccn(Cc2cccc(Cl)c2)c1=O`, the “activity change, negative = inhibition” value is 3.6%.
In the case of `CCN(CC)CCSc1nc2ccccc2c(=O)n1-c1ccc(Cl)cc1`, the “activity change, negative = inhibition” value was 0.87%.
`CN[C@@H]1C[C@@]2(C)O[C@@H]([C@@H]1OC)n1c3ccccc3c3c4c(c5c6ccccc6n2c5c31)C(=O)NC4`: the Potency is 0.0325 µM (active).
With `Cc1ccc(-n2c(/C=C/c3ccc(Br)s3)nc3ccccc3c2=O)cc1C`, the “activity change, negative = inhibition” value was -27.4%.
Regarding `CCOc1ccc(CN(CCc2ccc3c(c2)OCO3)Cc2ccc(C)cc2)cc1`, the “activity change, negative = inhibition” value is -17.6%.
As to `Cc1cccc(CN2CCc3nc(N4CCN(c5ccccn5)CC4)ncc3C2)c1`, the “activity change, negative = inhibition” value was 21.3%.
Turning to `Cc1ccccc1-n1c(/C=C/c2c(C)[nH]c3ccccc23)nc2ccccc2c1=O`, the Potency is 1.85 µM (active).
